Source: article PMC4336329 (PLoS ONE, 2015)
Hit rate of the full screen: of about 310,000 compounds, about 14,000 (4.5%) showed an effect of 50% or more. Effects have a minus sign here. What follows is part of a selection rich in strong results, with near analogues and random picks from the rest.

Molecular target: human ether-à-go-go-related gene (hERG) potassium channel (human, UniProt Q12809)
Experiment: primary screen, population patch clamp on CHO cells stably expressing hERG; higher = less effect of the substance
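Note: peak tail current of the secondary pulse compared with the same well before compound.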

human ether-à-go-go-related gene (hERG) potassium channel, sequence (Q12809 whole entry, looked up): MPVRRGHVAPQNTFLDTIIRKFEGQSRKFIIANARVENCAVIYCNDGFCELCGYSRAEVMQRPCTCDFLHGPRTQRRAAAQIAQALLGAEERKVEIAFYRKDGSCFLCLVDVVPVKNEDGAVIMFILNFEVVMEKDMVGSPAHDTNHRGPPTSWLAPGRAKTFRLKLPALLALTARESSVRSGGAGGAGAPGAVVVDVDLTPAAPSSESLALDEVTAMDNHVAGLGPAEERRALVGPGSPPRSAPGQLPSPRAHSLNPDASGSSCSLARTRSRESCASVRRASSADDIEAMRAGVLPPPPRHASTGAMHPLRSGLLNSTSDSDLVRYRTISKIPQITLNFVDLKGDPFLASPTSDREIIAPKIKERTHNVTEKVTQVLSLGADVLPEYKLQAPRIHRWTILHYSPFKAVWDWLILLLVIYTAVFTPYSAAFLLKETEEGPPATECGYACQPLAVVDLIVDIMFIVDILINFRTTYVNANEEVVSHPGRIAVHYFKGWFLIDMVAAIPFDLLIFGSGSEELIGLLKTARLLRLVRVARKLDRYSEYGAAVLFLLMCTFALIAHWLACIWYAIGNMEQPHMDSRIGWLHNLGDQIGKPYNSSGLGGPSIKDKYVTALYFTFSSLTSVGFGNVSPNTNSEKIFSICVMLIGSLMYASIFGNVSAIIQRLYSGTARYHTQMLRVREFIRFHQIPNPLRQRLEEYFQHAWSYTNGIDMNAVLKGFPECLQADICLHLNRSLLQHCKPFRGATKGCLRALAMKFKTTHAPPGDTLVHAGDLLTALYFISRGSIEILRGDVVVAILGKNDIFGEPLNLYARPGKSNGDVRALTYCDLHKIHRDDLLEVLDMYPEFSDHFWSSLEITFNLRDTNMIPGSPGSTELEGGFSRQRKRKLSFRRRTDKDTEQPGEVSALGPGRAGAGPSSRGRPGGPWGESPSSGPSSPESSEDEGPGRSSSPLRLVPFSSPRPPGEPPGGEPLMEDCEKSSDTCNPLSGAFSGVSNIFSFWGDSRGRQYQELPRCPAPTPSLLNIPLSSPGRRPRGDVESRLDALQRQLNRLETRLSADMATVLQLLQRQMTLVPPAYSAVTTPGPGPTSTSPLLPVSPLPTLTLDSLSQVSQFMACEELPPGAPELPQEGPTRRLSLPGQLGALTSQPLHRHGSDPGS

Row | SMILES | hERG current change (%, negative = inhibition) at 10uM [%]
1 | CCOC(=O)N1CCN(S(=O)(=O)c2ccc(C(=O)N(CCCN(C)C)c3nc4ccc(Cl)cc4s3)cc2)CC1.Cl | -58.4
2 | CC(=O)N(CCC(Cc1ccccc1)c1ccco1)Cc1ccco1 (stereo not drawn) | -28.4
3 | COc1ccccc1CNC(=O)C1CCN(c2nc3ccccc3o2)CC1 | -9.09
4 | COc1cc(CNCc2ccccn2)ccc1OCc1ccccc1Cl.Cl | -58.3
5 | CC(C)NC(=O)[C@@H]1CSC2c3ccccc3C(=O)N21 (stereo partly drawn) | 12.7
6 | O=C(CCS(=O)(=O)c1ccc(Cl)cc1)Nc1ccc(N2CCOCC2)cc1 | -6.95
7 | O=C1N=C(N2CCOCC2)S/C1=C\c1ccccc1OS(=O)(=O)c1ccccc1 | 0.61
8 | Cc1ccc(C(=O)c2oc3ccccc3c2N)cc1 | -7.77
9 | COc1cc(Cl)c(CN2CCC(CCC(=O)NC3CC3)CC2)cc1OC | -66.2
10 | COc1ccc(S(=O)(=O)N2CCN(C3Cc4ccccc4C3)CC2)cc1 | 11.8
11 | Cc1ccc(S(=O)(=O)N2CCCCC2)cc1NC(=O)c1cc2ccccc2o1 | -7.85
12 | COc1ccc(C(=O)NCCc2nc3cc([N+](=O)[O-])ccc3n2C)cc1 | -39.9
13 | CC(Sc1nnc(C2CC2)n1C1CC1)C(=O)Nc1cccc(S(=O)(=O)N2CCOCC2)c1 (stereo not drawn) | -11.8
14 | CCOc1cc(CN2CCCC(CNC(=O)c3ccc(F)cc3)C2)ccc1OC (stereo not drawn) | -66.2
15 | CC1(c2nnc(Cc3ccccc3)o2)CC(c2ccc([N+](=O)[O-])cc2)=NO1 (stereo not drawn) | -63.2
16 | Cc1ccc(NC(=O)c2cccc(S(=O)(=O)N(C)c3ccccc3)c2)cc1S(=O)(=O)N1CCOCC1 | 9.04
17 | CC(=O)Nc1c(Nc2ccccc2)c2ccccc2oc1=O | 3.92

Row | SMILES | hERG current change (%, negative = inhibition) at 10uM [%]
18 | COc1ccc2cc(C)c(SCC(=O)Nc3cc(C)on3)nc2c1 | 6.5
19 | COc1cccc(CNC(=O)CCC(=O)n2ncc3cc(C)ccc32)c1OC | 3.67
20 | O=C1CC(N2CCN(CCc3ccccn3)CC2)C(=O)N1c1ccc(Cl)cc1 (stereo not drawn) | -67.4
21 | O=C(COC(=O)c1cccc(Cl)c1)Nc1cc(Cl)ccc1Oc1ccccc1 | 15.1
22 | CCOc1c(C)cc2[nH]c(CCC(=O)O)nc2c1C.Cl | -0.00982
23 | COc1ccc(NC(=O)CSC2=C(C#N)C(c3ccco3)C3=C(CCCC3=O)N2)c(OC)c1 (stereo not drawn) | -33.2
24 | CCOC(=O)c1sc2nc(SCC#N)n(CC3CCCO3)c(=O)c2c1C (stereo not drawn) | -13.5
25 | CC1(C)CC(=O)C=C(NC2CCCCCC2)C1 | -1.93
26 | CCn1cc(/C=C/C(=O)Nc2ccn(Cc3c(F)c(F)cc(F)c3F)n2)cn1 | -14.9
27 | Cn1nnnc1SCC(=O)N1c2ccccc2Sc2ccc(Cl)cc21 | -16.4
28 | O=C(CC1SC(N2CCCC2)=NC1=O)Nc1ccc(C(=O)N2CCCC(C(F)(F)F)C2)cc1 (stereo not drawn) | 18.8
29 | Cc1cccc(-c2nc(CN3CCCC(C(=O)NC4CCCC4)C3)c(C)o2)c1 (stereo not drawn) | -76.3
30 | COc1ccc(C)cc1Nc1n[n+](-c2ccccc2)c(-c2ccc(NC(C)=O)cc2)s1.[Cl-] | 12.8
31 | O=C(Nc1ccccc1SCC1CSc2nc3ccccc3c(=O)n21)c1cccc(Cl)c1 (stereo not drawn) | -75.5
32 | CC(=O)N1C2CCCCC2S[C@H]2CCCCC21 (stereo partly drawn) | 18.9
33 | Cc1nc2c(C)cccn2c(=O)c1NC(=O)c1ccc(Br)o1 | 5.14
